Structures are written as SMILES. Inconclusive results are not listed. Calls of active or inactive are those of the source. The call rests on the fitted dose curve; in most records, active means well fitted inhibition curve with a large enough effect in the repeat runs; inconclusive means weak or mixed curves; inactive means flat fitted curve, though single readings scatter.

This assay deals with Voltage-gated inwardly rectifying potassium channel KCNH2 (Homo sapiens) (UniProt Q12809). Put plainly: Human Ether-a-go-go-Related Gene (hERG) channel small molecule antagonists: fluorescence cell-based qHTS assay (AID 1671200). Further: nearly all actives have a fitted effect of over 50% in size. The following applies: hERG-U2OS cells, FluxOR thallium flux fluorescence; series mostly up to 76.8 µM. The source says: National Center for Advancing Translational Sciences [NCATS]
Sequence of Voltage-gated inwardly rectifying potassium channel KCNH2 (Homo sapiens) (Q12809 whole entry, looked up): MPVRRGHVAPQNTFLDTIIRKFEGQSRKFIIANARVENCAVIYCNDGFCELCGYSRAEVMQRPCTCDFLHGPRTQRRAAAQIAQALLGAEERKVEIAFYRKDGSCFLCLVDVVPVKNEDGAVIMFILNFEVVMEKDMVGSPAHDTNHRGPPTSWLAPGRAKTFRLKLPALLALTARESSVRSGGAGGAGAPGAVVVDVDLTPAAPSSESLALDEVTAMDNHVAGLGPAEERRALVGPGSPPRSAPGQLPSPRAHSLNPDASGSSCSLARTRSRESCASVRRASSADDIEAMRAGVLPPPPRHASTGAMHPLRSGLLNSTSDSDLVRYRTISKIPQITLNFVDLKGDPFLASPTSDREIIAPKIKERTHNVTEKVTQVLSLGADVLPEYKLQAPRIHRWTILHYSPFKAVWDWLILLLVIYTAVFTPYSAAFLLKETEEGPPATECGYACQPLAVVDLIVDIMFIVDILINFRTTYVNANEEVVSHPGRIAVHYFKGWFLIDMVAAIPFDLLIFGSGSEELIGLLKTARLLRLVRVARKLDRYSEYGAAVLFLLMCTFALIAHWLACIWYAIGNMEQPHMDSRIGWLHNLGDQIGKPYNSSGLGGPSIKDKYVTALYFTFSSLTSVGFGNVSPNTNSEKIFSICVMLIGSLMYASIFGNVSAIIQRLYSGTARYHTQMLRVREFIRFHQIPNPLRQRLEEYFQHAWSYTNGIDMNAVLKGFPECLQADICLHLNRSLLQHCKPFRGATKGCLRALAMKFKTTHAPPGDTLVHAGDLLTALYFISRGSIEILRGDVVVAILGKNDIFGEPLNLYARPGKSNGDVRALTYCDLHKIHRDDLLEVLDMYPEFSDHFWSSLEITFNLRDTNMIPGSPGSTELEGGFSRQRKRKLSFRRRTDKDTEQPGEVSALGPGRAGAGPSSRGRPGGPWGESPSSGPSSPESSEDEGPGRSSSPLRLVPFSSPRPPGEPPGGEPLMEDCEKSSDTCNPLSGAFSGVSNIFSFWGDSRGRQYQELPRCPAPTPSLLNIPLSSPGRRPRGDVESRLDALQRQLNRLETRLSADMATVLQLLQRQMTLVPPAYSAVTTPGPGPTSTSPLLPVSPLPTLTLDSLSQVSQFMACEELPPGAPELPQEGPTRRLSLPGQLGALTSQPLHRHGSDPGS
U.S. Environmental Protection Agency [EPA]
National Institutes of Environmental Health Sciences [NIEHS]
National Toxicology Program [NTP]
U.S. Food and Drug Administration [FDA]
Mutations in the hERG channel cause Long QT (LQT) syndrome. LQT syndrome is a cardiac disorder which can cause ventricle arrhythmia and sudden death. Additionally, compounds which block the hERG channel can cause acquired LQT syndrome. Several FDA approved drugs have been removed from the market due to their hERG blocking activity. A cell-based hERG channel inhibition assay can be used to screen chemical compounds that inhibit hERG channel. This assay measures hERG channel activity using thallium ions as surrogate ions to measure potassium into the cells.
Tox21 Assay Protocol Summary:
hERG-U2OS cells were resuspended in culture medium and dispensed into 1536-well, black wall/clear-bottom plates at 1000cells/well/3uL using a Multidrop Combi dispenser (Thermo Fisher, Waltham, MA). After plates were incubated at 37 C overnight, 3 uL of Loading Buffer provided by FluxOR II Potassium Ion Channel Assay kit (Thermo, Carlsbad, CA) was added to each well. The assay plates were then incubated at room temperature in the dark for 1h. […] After the assay plates were incubated at room temperature for 10 min, 1 uL of Stimulus Buffer provided by FluxOR II Potassium Ion Channel Assay kit was added into each well and fluorescence intensity (480nm excitation/540nm emission) was continuously measured for 2 min at 1 second intervals using a Functional Drug Screening System (FDSS) 7000EX kinetic plate reader (Hamamatsu, Japan).
In the case of `CNC[C@H](O)c1cccc(O)c1`, the outcome was inactive.

Take `O=S(=O)(O)NC1CCCCC1`: the molecule was classed as inactive.

As to `Oc1ccc(/C=C/c2cc(O)cc(O)c2)cc1`, the molecule was called inactive.

In the case of `C1N2CN3CN1CN(C2)C3`, the call was inactive.

Take `CCCN(CCC)S(=O)(=O)c1ccc(C(=O)O)cc1`: the result was inactive.

Regarding `CCCNC(=O)NS(=O)(=O)c1ccc(Cl)cc1`, the call was inactive.

Regarding `O=C1CN(/N=C/c2ccc([N+](=O)[O-])o2)C(=O)N1`, the molecule was classed as inactive.

Consider `O=C(O)CCC(=O)O`, for which the molecule was called inactive.

With `CCOc1ccc(NC(=O)CC(C)O)cc1` (stereo not given), the outcome was inactive.

On to `Cc1ccc(C)c(OCCCC(C)(C)C(=O)O)c1`, for which the call was inactive.

As to `COc1ccc2[nH]cc(CCNC(C)=O)c2c1`, the outcome was inactive.

For the molecule `Cc1ccc(O)cc1`, the molecule was classed as inactive.

On to `O=C(O)c1[nH]n(-c2ccc(S(=O)(=O)O)cc2)c(=O)c1N=Nc1ccc(S(=O)(=O)O)cc1`, for which the call was inactive.

For the molecule `O=NO`, the result was inactive.

Consider `Nc1ccc(C(=O)O)cc1`, for which the molecule was classed as inactive.

In the case of `CC(C)[C@@H]1CC[C@@H](C)C[C@H]1O`, the result was inactive.

`NC(=O)NC1NC(=O)NC1=O` (stereo not given): the molecule was called inactive.

With `O=C(O)c1cccnc1`, the outcome was inactive.

For `C/C=C/c1ccc(OC)cc1`, the call was inactive.

Consider `O=S(=O)(O)c1ccc2cc(O)ccc2c1`, for which the result was inactive.

Turning to `Cc1cc(=O)n(-c2ccccc2)n1C`, the outcome was inactive.

Regarding `O=C(O)C(=O)O`, the molecule was classed as inactive.

`O=C1NC(=O)c2ccccc21`: the result was inactive.

`O=C(C1CCCCC1)N1CC(=O)N2CCc3ccccc3C2C1` (stereo not given): the call was inactive.

Consider `Nc1ccc(S(=O)(=O)Nc2nccs2)cc1`, for which the molecule was classed as inactive.

Regarding `CC(=O)OCC(COC(C)=O)OC(C)=O`, the result was inactive.

In the case of `Cc1noc(NS(=O)(=O)c2ccc(N)cc2)c1C`, the molecule was called inactive.

For the molecule `CCC1(c2ccccc2)C(=O)NCNC1=O`, the molecule was called inactive.

In the case of `Nc1ccc(S(=O)(=O)c2ccc(N)cc2)cc1`, the result was inactive.

With `CC(C)(Oc1ccc(C2CC2(Cl)Cl)cc1)C(=O)O` (stereo not given), the molecule was called inactive.

Turning to `O=C(O)/C=C\C(=O)O`, the molecule was classed as inactive.

As for `OC(Cn1cncn1)(Cn1cncn1)c1ccc(F)cc1F`, the call was inactive.

Consider `Nc1ccc(O)c(C(=O)O)c1`, for which the result was inactive.

Turning to `O=C(c1ccccc1)C(O)c1ccccc1` (stereo not given), the result was inactive.

Take `CC(O)CN(CCN(CC(C)O)CC(C)O)CC(C)O` (stereo not given): the molecule was called inactive.

`O=C(O)CCCCCCCC(=O)O`: the outcome was inactive.

As to `NNC(=O)c1ccncc1`, the outcome was inactive.

On to `CCCCCCCCCCCCCCCC(=O)O`, for which the result was inactive.

For the molecule `O=C(O)c1cc(N=Nc2ccc(S(=O)(=O)Nc3ccccn3)cc2)ccc1O`, the molecule was called inactive.

Turning to `Cc1cn([C@H]2C[C@H](N=[N+]=[N-])[C@@H](CO)O2)c(=O)[nH]c1=O`, the molecule was classed as inactive.

The record behind these values is PubChem BioAssay (Tox21).
